Results filed as inconclusive are left out. The source made the active and inactive calls. Rule for the calls: active = hit-call score of the fitted dose curve at least 0.9, where 1 is the maximum; inactive = score below 0.9.
Molecular target: Grik1 (gene 29559) (UniProt P22756)
Test: NVS_IC_rKAR: NovaScreen (NVS) Ion Channel Assay for Kainic Acid Receptors (KAR)
Experimental: NVS_IC_rKAR is a biochemical, single-readout assay that uses extracted gene-proteins from Rat forebrain membranes in a tissue-based cell-free assay. Measurements were taken 1 hour after chemical dosing in a 48-well plate.NVS_IC_rKAR is one of one assay component(s) measured or calculated from the NVS_IC_rKAR assay. It is designed to make measurements of radioligand binding, a form of binding reporter, as detected with scintillation counting signals by Filter-based radiodetection technology.Data from the assay component NVS_IC_rKAR was analyzed into 1 assay endpoint. This assay endpoint, NVS_IC_rKAR, was analyzed in the positive analysis fitting direction relative to DMSO as the negative control and baseline of activity. […] Furthermore, this assay endpoint can be referred to as a primary readout, because the performed assay has only produced 1 assay endpoint. […]
Binding assays used specific radioligands (tritiated, iodinated) with non-radioactive competitive displacement ligands in agonist or antagonist protocols (as indicated) and various reference compounds and inhibitors to titrate specific binding to receptors and transporters. Most enzyme assays (CYPs, kinases, phosphatases, proteases, HDACs) used recombinant protein and specific substrates (fluorescence mostly, some colorimetric and radioactive) and inhibitors, followed by a biochemical separation of substrate and product. […]

Chain of Grik1 (gene 29559) (P22756 whole entry, looked up): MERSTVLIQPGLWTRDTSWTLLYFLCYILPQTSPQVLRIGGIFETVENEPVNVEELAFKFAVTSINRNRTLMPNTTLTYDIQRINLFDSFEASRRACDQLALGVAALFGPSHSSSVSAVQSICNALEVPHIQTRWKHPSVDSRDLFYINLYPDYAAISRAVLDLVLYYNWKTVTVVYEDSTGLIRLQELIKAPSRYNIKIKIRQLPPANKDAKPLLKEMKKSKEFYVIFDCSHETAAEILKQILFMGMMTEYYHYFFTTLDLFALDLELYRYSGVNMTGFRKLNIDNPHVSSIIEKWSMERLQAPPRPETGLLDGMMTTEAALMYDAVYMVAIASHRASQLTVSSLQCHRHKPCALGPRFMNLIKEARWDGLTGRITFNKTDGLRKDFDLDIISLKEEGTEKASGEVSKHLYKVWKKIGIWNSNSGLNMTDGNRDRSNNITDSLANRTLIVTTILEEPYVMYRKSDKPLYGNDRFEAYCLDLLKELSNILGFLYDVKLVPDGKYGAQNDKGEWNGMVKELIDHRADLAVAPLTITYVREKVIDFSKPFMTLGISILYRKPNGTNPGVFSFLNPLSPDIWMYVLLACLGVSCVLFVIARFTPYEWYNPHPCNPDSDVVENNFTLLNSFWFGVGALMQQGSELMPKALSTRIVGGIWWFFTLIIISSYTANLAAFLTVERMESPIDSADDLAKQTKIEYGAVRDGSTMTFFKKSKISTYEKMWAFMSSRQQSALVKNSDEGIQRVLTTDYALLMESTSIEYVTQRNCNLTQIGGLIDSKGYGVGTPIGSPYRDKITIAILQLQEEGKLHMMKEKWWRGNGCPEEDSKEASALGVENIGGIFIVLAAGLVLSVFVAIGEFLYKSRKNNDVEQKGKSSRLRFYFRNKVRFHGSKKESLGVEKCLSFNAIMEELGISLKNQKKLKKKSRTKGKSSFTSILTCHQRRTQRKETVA

Compound	AC50
CCCCCCC(C)OC(=O)COc1nc(F)c(Cl)c(N)c1Cl (configuration not stated)	30.2 µM (active)
CCCCCCCCCCCCCCCCCC(=O)O	1.4 µM (active)

Source: PubChem BioAssay AID2283334 (EPA ToxCast)
